# Bioassay records deposited in PubChem by National Center for Advancing Translational Sciences (NCATS).
# Only some compounds are listed: those with a hit (about 19% of all), similar ones and a draw of the others.
# TDP1 cell noCPT = qHTS for Inhibitors of human tyrosyl-DNA phosphodiesterase 1 (TDP1): qHTS in cells in absence of CPT; DT40 Tdp1-/- hTDP1 cells, no CPT, ATP luminescence, 48 h; AID 686978, 2013; actives 15% (n = 420,000); Potency, µM (series often up to 46.2 µM), for inactives: top-dose activity change, negative = growth inhibition, actives largely listed as inhibitors; further: potency means the concentration at half of the fitted maximal effect; on the % scale 0 is the no-effect control and ±100 the full control effect; nearly all actives have a fitted effect of over 55% in size
#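 Camptothecin absent (DMSO only). Human TDP1-complemented DT40 knockout cells, 400 cells/well, 37 °C for minimum 48 hr; ATP measured via CellTiter-Glo, 30 min dark incubation, luminescence.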
# TDP1 inh = TDP1 (human) enzyme inhibition | Q9NUW8 | recombinant TDP1, AlphaScreen DNA substrate cleavage | Potency, µM (highest dose often 130 µM), for the others: top-dose activity change, negative = inhibition, usual class: inhibitors | actives 0.28% (n = 350,000) | AID 485290; further: potency means the concentration at half of the fitted maximal effect; on the % scale 0 is the no-effect control and ±100 the full control effect; nearly all actives have a fitted effect of over 40% in size
# Target sequence (Q9NUW8 whole entry, looked up): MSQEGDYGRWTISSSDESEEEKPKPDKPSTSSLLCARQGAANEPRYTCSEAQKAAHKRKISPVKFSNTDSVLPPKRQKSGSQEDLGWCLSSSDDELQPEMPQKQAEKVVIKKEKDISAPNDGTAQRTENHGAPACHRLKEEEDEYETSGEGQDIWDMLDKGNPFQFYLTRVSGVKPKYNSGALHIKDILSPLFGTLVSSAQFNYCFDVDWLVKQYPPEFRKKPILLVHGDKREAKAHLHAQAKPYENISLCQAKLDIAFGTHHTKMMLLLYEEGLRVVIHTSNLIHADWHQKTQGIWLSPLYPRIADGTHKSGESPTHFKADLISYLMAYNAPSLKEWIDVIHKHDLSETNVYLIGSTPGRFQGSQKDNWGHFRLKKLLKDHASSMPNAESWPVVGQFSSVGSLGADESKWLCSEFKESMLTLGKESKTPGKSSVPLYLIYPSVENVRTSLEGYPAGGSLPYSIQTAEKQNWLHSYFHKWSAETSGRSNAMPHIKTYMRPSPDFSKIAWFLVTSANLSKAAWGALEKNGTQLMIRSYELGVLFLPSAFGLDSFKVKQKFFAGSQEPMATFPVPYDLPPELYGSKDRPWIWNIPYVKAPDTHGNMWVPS
#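 AlphaScreen read-out: signal falls as enzyme removes the 3' tyrosine-FITC from a 5'-biotinylated DNA oligo (15 nM, 5 min, RT). Enzyme was E. coli-made recombinant Tdp1 at 1 nM, exposed to compound for 15 min beforehand; beads 10 ug/ml, 10 min.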
# IL1B secr inh = blocks inflammasome-driven IL-1 beta release; THP-1 LPS/ATP IL-1B secretion, AlphaLISA, 16 h; hits give low values; activity change, % at 57.5 µM; actives 4.7% (n = 360,000); in the data active means activity change below about -50%; inconclusive means mostly about -30% to -49%; further: on the % scale 0 is the no-effect control and ±100 the full control effect
#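 Secreted IL-1B measured by AlphaLISA bead assay after 16 h compound exposure of THP-1 cells; compounds (final up to 57.5 uM) added 1 h before LPS (250 ng/mL) and ATP (1.25 mM) stimulation; lower signal means less secretion.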
# HepG2 viability = HepG2 cytotoxicity, counter-screen for TGF-b inhibitors; HepG2 CAGA-GFP viability, ATP luminescence, 18 h; Potency, µM (highest dose often 46.1 µM), for the others: at the highest dose activity change, negative = cytotoxicity, usual class: cytotoxic; actives 0.76% (n = 410,000); AID 588856; further: potency means the concentration at half of the fitted maximal effect
#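 CellTiter-Glo luminescence gave cytotoxicity after 18 hours at 37 degrees C. The cells were HepG2 CAGA-GFP in 1% FBS DMEM, stimulated with 500 pg/mL TGF-beta after compound addition. %Activity was normalised to no-cell wells (complete cell-killing) and DMSO (no toxicity), and curves were fitted and classified.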
# TGFb SMAD3 inh = TGF-b pathway inhibition. Potency, µM (titrated, usually from 46.1 µM), for inactives: top-dose activity, negative = inhibition, actives largely listed as inhibitors. AID 588855. HepG2 CAGA-GFP TGF-b/SMAD3 reporter, GFP fluorescence, 18 h; TGF-beta stimulated, 500 pg/mL final. actives 1.2% (n = 410,000); further: potency means the concentration at half of the fitted maximal effect; on the % scale 0 is the no-effect control and ±100 the full control effect; nearly all actives have a fitted effect of over 65% in size
#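 Using HEPG2 CAGA-GFP reporter cells at 1000 cells/well, we pinned test compounds, stimulated with recombinant TGF-beta (500 pg/mL final) and measured total well GFP after 18 h.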
# TDP1 cell CPT = growth inhibition of DT40 Tdp1-/-;hTDP1 cells with camptothecin (screen for TDP1 inhibitors); chicken DT40 Tdp1-/-;hTDP1 cells + 20 nM CPT, ATP luminescence, 48 h; actives 12% (n = 420,000); Potency, µM (titrated, usually from 46.2 µM), without a hit: top-dose activity change, negative = growth inhibition, hits mostly inhibitors; AID 686979; further: potency means the concentration at half of the fitted maximal effect; on the % scale 0 is the no-effect control and ±100 the full control effect; nearly all actives have a fitted effect of over 55% in size
#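 Chicken DT40 Tdp1-/- cells stably complemented with human TDP1 were seeded at 400 cells/well in medium containing 20 nM camptothecin, exposed to pin-transferred compounds, and grown at 37 °C for at least 48 hr. Viability was read as ATP luminescence.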
# Numbers without * were called inactive; ? = inconclusive; . = no result shown; [ ] = another dose, or the depositor's remark. Unless noted, the call rests on the fitted dose curve; in most records, active means well fitted curve in the direction sought with a large enough effect; inconclusive means small, poorly fitted or top-dose-only effect, or another doubt; inactive means no such curve, though single readings can be large; an effect the other way counts as inactive or inconclusive.
SMILES,TDP1 cell noCPT,TDP1 inh,IL1B secr inh,HepG2 viability,TGFb SMAD3 inh,TDP1 cell CPT
COC(=O)c1ccc(Cn2nnc3c(=O)[nH]c(C4CCN(S(=O)(=O)c5cc(C)ccc5C)CC4)nc32)cc1,?,1%,18,6%,7%,23µM*
C/C(=N\NC(=S)NCc1ccccc1)c1cccc(Br)c1,21µM*,-10%,-14,-26%,?,15µM*
COCc1c(C(=O)NC2CCCC2)cnn1-c1nccc(-c2ccco2)n1,-16%,.,.,.,.,4%
Cc1c(C(=O)NCc2ccc3c(c2)OCO3)cnn1-c1ncc2c(n1)-c1ccccc1CC2,-17%,.,.,.,.,-2%[9.04 µM]
O=C(Cc1cccs1)N(c1ccc(F)cc1)C1(C(=O)NC2CCCCC2)CCCC1,23µM*,8%,0,-18%,-37%,?
C=CCN(C(=O)CCC(=O)Nc1cc(C)on1)C(C(=O)NC1CCCC1)c1ccc(CC)cc1 (centres undefined),15µM*,2%,-9,-20%,6%,?
CNc1ccc(C=C2c3ccccc3-c3ccccc32)cc1,13µM*,.,.,-40%,?,?
COC(=O)C/C=C\[C@@H](C)[C@@H](/C=N\O[C@@H](C)c1cn([C@H](CO)Cc2ccccc2)nn1)NS(=O)(=O)c1ccc(C)cc1,.,5%[21 µM],.,.,.,.
O=C(c1ccc(COc2ccc(Br)cc2)o1)N1N=C(C(F)F)CC1(O)C(F)F (centres undefined),?,5%,?,-32%,-5%,?
O=S(=O)(c1ccc(F)cc1)N1CCN(c2nc(-c3ccccc3)nc3ccccc23)CC1,13µM*,1%,.,10%,0%,?
CCCCCCc1cc2cc(C(=O)OCC)c(=O)oc2cc1O,-20%,0%,1,-28%,2%,-21%
CC(C)(C)NC(=O)NC(=O)COc1ccc(Br)cc1Br,-30%,-8%,-6,-46%,?,-26%
C=C1CCN(C(CC(C)C)C(=O)NCc2ccc(Cl)c(Cl)c2)S(=O)(=O)c2ccccc21 (centres undefined),.,4%,.,-20%,-54%,.
CCOC(=O)c1cc(-c2ccccc2)n(-c2cccc(C(=O)N(C)c3ccc(C)cc3)c2)c1C,8.2µM*,9%,.,17%,1%,-80%
O=C(c1cnccn1)N1CCC2(CCCN(c3ccccc3)C2)CC1,?,.,.,.,.,-29%
CC1OC(n2cc(F)c(=O)[nH]c2=O)C(O)C1O (centres undefined),3.7µM*,4%,.,.,.,6.5µM*
COc1cccc(CNCCO)c1OCc1ccc(Cl)cc1,-30%,4%,-4,-11%,1%,?
O=C(Nc1ccc(F)c(Cl)c1)c1cc(C2CCCCN2C(=O)C2CC2)on1 (centres undefined),15µM*,.,4,-24%,-2%,26µM*
COc1ccc(OC)c(NC(=O)c2cnn(-c3ccc(C)cc3)c2C2CCNCC2)c1,26µM*,3%,.,-40%,-1%,21µM*
COC(=O)C1=C(C)Nc2nc3ccccc3n2C1c1ccccc1F (centres undefined),?,.,11,-91%,-12%,?
C[C@H]1Cc2c(-c3ccccc3)nc3c(c2CO1)CN(C(=O)NCCc1c[nH]c2ccccc12)CC3,.,-1%[12.3 µM],.,.,.,.
Cc1ccc(S(=O)(=O)NCCc2csc3nc(-c4ccccc4C)nn23)cc1,?,1%,.,-22%,-27%,-23%
O=C(CO)[C@@H](O)[C@H](O)[C@@H](O)C(=O)O,9%,.,.,.,.,14%
CCCCCCCCCCCCCCCC(=O)NCC(=O)O,.,4%,.,.,.,.
CCCn1c2ccccc2c2cnn(CC(=O)NC3CCC(C)CC3)c(=O)c21 (centres undefined),4%,0%,10,4%,3%,-3%
SMILES,TDP1 cell noCPT,TDP1 inh,IL1B secr inh,HepG2 viability,TGFb SMAD3 inh,TDP1 cell CPT
OC(COc1ccccc1)CN1C2=NCCCN2c2ccccc21 (centres undefined),10µM*,-1%,-15,2%,25%,?
CCCOc1ccc(CN2C(=O)C(=O)c3cccc(C)c32)cc1,1.8µM*,10%,.,-74%,16µM*,1.3µM*
O=C(C1CC1)N1CCc2cc(S(=O)(=O)NCCC3=CCCCC3)ccc21,-27%,-1%,-1,-13%,-10%,?
CCOC(=O)c1ccccc1NC(=O)Cn1c(=O)n(Cc2nc(-c3ccccc3)no2)c(=O)c2ccccc21,-29%,3%,.,9%,15%,-26%
COC(=O)N=Nc1c(O)n(Cc2ccccc2)c2ccccc12,?,6%,-10,2%,-21%,-23%
CCOC(=O)c1c(C)[nH]c(C(=O)COC(=O)/C=C/c2ccc(OC(F)F)cc2)c1C,-13%,1%,13,-14%,0%,-24%
CC(=O)Nc1ccc(NC(=O)C(c2ccccc2)N2Cc3ccccc3C2=O)cc1 (centres undefined),2%,2%,.,-2%,-24%,9%
Cc1ccc(N2C=Nc3ccc(C)c4nc(C)cc2c34)cc1,?,5%,-52*,-28%,1%,?
COc1ccccc1C(=O)NCCC(=O)N1CC=C(c2ccccc2)CC1,-18%,.,-18,-2%,5%,?
COc1ccccc1-c1cc(C(=O)N/N=C/C=C/c2ccccc2[N+](=O)[O-])c2ccccc2n1,21µM*,9%,-51*,-35%,-10%,18µM*
COc1ccc(C(CC(=O)O)NS(=O)(=O)c2ccc3c(c2)NC(=O)CO3)cc1 (centres undefined),9%,.,10,12%,3%,-20%
COc1ccccc1C1CC(=O)NC(C)=C1C(=O)OC(C)C (centres undefined),13µM*,0%,15,-5%,-7%,?
CCCCCCCCCCCC(=O)OCC(O)CO (centres undefined),-22%,6%,.,.,.,-3%
C1=Nc2ccccc2CN1c1ccccc1,?,-1%,8,-20%,4%,-4%
COc1ccc(CN2CCCN(S(=O)(=O)c3ccc(Br)cc3)CC2)cc1,18µM*,.,-71*,-24%,?,?
CCOC(=O)CSc1nc(-c2ccc(C)cc2C)cc(-c2ccccc2)c1C#N,2%,?,.,-17%,-9%,4%
